# Data from the supplement of paper PMC8728848.
# About 410 targets per protein were measured; listed, in parts, are those with the strongest signals and a random draw of the rest.
# B1: PX9961A-pdi-456-24-456 (Parabacteroides distasonis) (protein)
# chain: KTSSTQLPTIDAISSVADLTNAVNGVYEQQATEVGSYGAEFTLLADLRSGDFQSISTVNHAGPMYRYQTGKNDEMVYSFYKLFYNSLARLNNVLAAAENLEGADVDILKGELYAMRALYHFDLARVFAKLPSTTDMNDLGIVLSTEVYPTDYIGTRATLQQTYDQILKDIETALPLLSKDKQTGHINYWGALAIRARAYLYLEKNKEALADCKEIIASSPYKLYTRDEYIGAWDKEGTNEAIFEILVTPNYNAQRNSIGYFTHASGYGECAATESFLEELAKHPGDIRTELFAKETDNGYDGTYPQKYKGRDGQIYVNNPKVVRLSEVYLIAAEAALKAGDTSAAAGYMNTLRKNRIENYTDVASITLDDILLERRLELFTEGHTAWDAWRNGKSVNNKFVGEVKPGDYRTIMAIPIGEITVSRGQLIQNPGY
# Legend:
# Assay in all cases: glycan array binding signal (z-score within array); higher = stronger binding
# Details in all cases: glycan notation: IUPAC condensed, linker removed
# [1] = target: Gal(b1-4)GlcNAc(b1-3)Gal(b1-4)GlcNAc(b1-3)Gal(b1-4)GlcNAc(b1-3)Gal(b1-4)GlcNAc(b1-2)Man(a1-3)[Gal(b1-4)GlcNAc(b1-3)Gal(b1-4)GlcNAc(b1-3)Gal(b1-4)GlcNAc(b1-3)Gal(b1-4)GlcNAc(b1-2)Man(a1-6)]Man(b1-4)GlcNAc(b1-4)[Fuc(a1-6)]GlcNAc
# How it was run: (§1)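 Negative Z-scores can be read as non-binding. The Z-score is calculated within each array and then averaged across arrays of one protein sequence at different concentrations or buffers and across linkers. Arrays, 3228 in all, were curated from the Consortium for Functional Glycomics database and kept only where the protein sequence was available.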
# [2] = target: Gal(b1-4)GlcNAc(b1-3)Gal(b1-4)GlcNAc(b1-3)Gal(b1-4)GlcNAc(b1-3)Gal(b1-4)GlcNAc(b1-3)Gal(b1-4)GlcNAc(b1-2)Man(a1-3)[Gal(b1-4)GlcNAc(b1-3)Gal(b1-4)GlcNAc(b1-3)Gal(b1-4)GlcNAc(b1-3)Gal(b1-4)GlcNAc(b1-3)Gal(b1-4)GlcNAc(b1-2)Man(a1-6)]Man(b1-4)GlcNAc(b1-4)GlcNAc
# How it was run: as §1
# [3] = target: Gal(b1-4)GlcNAc(b1-3)Gal(b1-4)GlcNAc(b1-3)Gal(b1-4)GlcNAc(b1-3)Gal(b1-4)GlcNAc(b1-3)Gal(b1-4)GlcNAc(b1-3)Gal(b1-4)GlcNAc(b1-2)Man(a1-3)[Gal(b1-4)GlcNAc(b1-3)Gal(b1-4)GlcNAc(b1-3)Gal(b1-4)GlcNAc(b1-3)Gal(b1-4)GlcNAc(b1-3)Gal(b1-4)GlcNAc(b1-3)Gal(b1-4)GlcNAc(b1-2)Man(a1-6)]Man(b1-4)GlcNAc(b1-4)GlcNAc
# How it was run: as §1
# [4] = target: Gal(b1-4)GlcNAc(b1-3)Gal(b1-4)GlcNAc(b1-3)GalNAc
# How it was run: as §1
# Gal3S(b1-4)Glc = target: Gal3S(b1-4)Glc
# How it was run: as §1
# GalNAc(a1-3)Gal = target: GalNAc(a1-3)Gal
# How it was run: as §1
# [5] = target: GalNAc(b1-3)Gal(a1-4)Gal(b1-4)GlcNAc(b1-3)Gal(b1-4)Glc
# How it was run: as §1
# Glc(b1-6)Glc = target: Glc(b1-6)Glc
# How it was run: as §1
# [6] = target: GlcNAc(b1-2)Man(a1-3)[GlcNAc(b1-4)][GlcNAc(b1-2)Man(a1-6)]Man(b1-4)GlcNAc(b1-4)GlcNAc
# How it was run: as §1
# [7] = target: GlcNAc(b1-3)Gal(b1-4)GlcNAc(b1-2)[GlcNAc(b1-3)Gal(b1-4)GlcNAc(b1-6)]Man(a1-6)[GlcNAc(b1-3)Gal(b1-4)GlcNAc(b1-2)Man(a1-3)]Man(b1-4)GlcNAc(b1-4)GlcNAc
# How it was run: as §1
# [8] = target: GlcNAc(b1-3)Gal(b1-4)GlcNAc(b1-3)Gal(b1-4)GlcNAc(b1-3)Gal(b1-4)GlcNAc(b1-3)Gal(b1-4)GlcNAc(b1-2)Man(a1-3)[GlcNAc(b1-3)Gal(b1-4)GlcNAc(b1-3)Gal(b1-4)GlcNAc(b1-3)Gal(b1-4)GlcNAc(b1-3)Gal(b1-4)GlcNAc(b1-2)Man(a1-6)]Man(b1-4)GlcNAc(b1-4)[Fuc(a1-6)]GlcNAc
# How it was run: as §1
# [9] = target: GlcNAc(b1-3)Gal(b1-4)GlcNAc(b1-3)GalNAc
# How it was run: as §1
# [10] = target: GlcNAc(b1-3)Gal(b1-4)GlcNAc(b1-3)[GlcNAc(b1-3)Gal(b1-4)GlcNAc(b1-3)]GalNAc
# How it was run: as §1
# [11] = target: Neu5Ac(a2-3)Gal(b1-3)GlcNAc(b1-2)Man(a1-3)[Neu5Ac(a2-3)Gal(b1-3)GlcNAc(b1-2)Man(a1-6)]Man(b1-4)GlcNAc(b1-4)GlcNAc
# How it was run: as §1
# [12] = target: Neu5Ac(a2-3)Gal(b1-3)GlcNAc(b1-4)Gal(b1-4)Glc
# How it was run: as §1
# [13] = target: Neu5Ac(a2-3)Gal(b1-3)GlcNAc(b1-6)GalNAc
# How it was run: as §1
# [14] = target: Neu5Ac(a2-3)Gal(b1-3)GlcNAc6S
# How it was run: as §1
# [15] = target: Neu5Ac(a2-3)Gal(b1-4)[Fuc(a1-3)]GlcNAc(b1-2)Man
# How it was run: as §1
# [16] = target: Neu5Ac(a2-3)Gal(b1-4)[Fuc(a1-3)]GlcNAc(b1-6)[Neu5Ac(a2-3)Gal(b1-3)]GalNAc
# How it was run: as §1
# Neu5Ac(a2-6)Gal = target: Neu5Ac(a2-6)Gal
# How it was run: as §1
# [17] = target: Neu5Ac(a2-6)Gal(b1-4)GlcNAc(b1-2)Man(a1-3)Man(b1-4)GlcNAc(b1-4)GlcNAc
# How it was run: as §1
# [18] = target: Neu5Ac(a2-6)Gal(b1-4)GlcNAc(b1-2)[Neu5Ac(a2-6)Gal(b1-4)GlcNAc(b1-4)]Man(a1-3)[GlcNAc(b1-4)][Neu5Ac(a2-6)Gal(b1-4)GlcNAc(b1-4)Man(a1-6)]Man(b1-4)GlcNAc(b1-4)GlcNAc
# How it was run: as §1
# [19] = target: Neu5Ac(a2-6)Gal(b1-4)GlcNAc(b1-6)[Gal(b1-3)]GalNAc
# How it was run: as §1
binder,measurement,setting,value
B1,glycan array binding signal (z-score),[1],6.49
same,glycan array binding signal (z-score),[2],2.59
same,glycan array binding signal (z-score),[3],7.59
same,glycan array binding signal (z-score),[4],0.087
same,glycan array binding signal (z-score),Gal3S(b1-4)Glc,-0.121
same,glycan array binding signal (z-score),GalNAc(a1-3)Gal,3.31
same,glycan array binding signal (z-score),[5],0.012
same,glycan array binding signal (z-score),Glc(b1-6)Glc,-0.218
same,glycan array binding signal (z-score),[6],-0.42
same,glycan array binding signal (z-score),[7],0.033
same,glycan array binding signal (z-score),[8],2.18
same,glycan array binding signal (z-score),[9],0.389
same,glycan array binding signal (z-score),[10],-0.009
same,glycan array binding signal (z-score),[11],-0.512
same,glycan array binding signal (z-score),[12],-0.437
same,glycan array binding signal (z-score),[13],0.343
same,glycan array binding signal (z-score),[14],0.048
same,glycan array binding signal (z-score),[15],-0.398
same,glycan array binding signal (z-score),[16],0.273
same,glycan array binding signal (z-score),Neu5Ac(a2-6)Gal,-0.046
same,glycan array binding signal (z-score),[17],-0.293
same,glycan array binding signal (z-score),[18],-0.061
same,glycan array binding signal (z-score),[19],-0.445
